These results are taken from PubChem BioAssay.

Assay [1] in a line: reducers of endogenous Her2 protein level, primary screen, SKBR3 breast tumor cells, AlphaScreen, ATP viability (AID 461;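 active means Her2 level under about 52% in both replicate screens, with viability over 70% of control, limit read from the data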;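 on Her2 level: lower value means less Her2 protein in the cells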;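 on viability: percent of carrier control wells set as 100% viability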). Conditions: 18-24 h, measured here: SKBR3 viability, ATP luminescence, at 10 µM.
For assay [2], the target named is Receptor tyrosine-protein kinase erbB-2 (Homo sapiens) (UniProt P04626). The description is as above. Conditions: 18-24 h, at 10 µM, stronger effect = lower value.
Chain of Receptor tyrosine-protein kinase erbB-2 (Homo sapiens) (P04626 whole entry, looked up): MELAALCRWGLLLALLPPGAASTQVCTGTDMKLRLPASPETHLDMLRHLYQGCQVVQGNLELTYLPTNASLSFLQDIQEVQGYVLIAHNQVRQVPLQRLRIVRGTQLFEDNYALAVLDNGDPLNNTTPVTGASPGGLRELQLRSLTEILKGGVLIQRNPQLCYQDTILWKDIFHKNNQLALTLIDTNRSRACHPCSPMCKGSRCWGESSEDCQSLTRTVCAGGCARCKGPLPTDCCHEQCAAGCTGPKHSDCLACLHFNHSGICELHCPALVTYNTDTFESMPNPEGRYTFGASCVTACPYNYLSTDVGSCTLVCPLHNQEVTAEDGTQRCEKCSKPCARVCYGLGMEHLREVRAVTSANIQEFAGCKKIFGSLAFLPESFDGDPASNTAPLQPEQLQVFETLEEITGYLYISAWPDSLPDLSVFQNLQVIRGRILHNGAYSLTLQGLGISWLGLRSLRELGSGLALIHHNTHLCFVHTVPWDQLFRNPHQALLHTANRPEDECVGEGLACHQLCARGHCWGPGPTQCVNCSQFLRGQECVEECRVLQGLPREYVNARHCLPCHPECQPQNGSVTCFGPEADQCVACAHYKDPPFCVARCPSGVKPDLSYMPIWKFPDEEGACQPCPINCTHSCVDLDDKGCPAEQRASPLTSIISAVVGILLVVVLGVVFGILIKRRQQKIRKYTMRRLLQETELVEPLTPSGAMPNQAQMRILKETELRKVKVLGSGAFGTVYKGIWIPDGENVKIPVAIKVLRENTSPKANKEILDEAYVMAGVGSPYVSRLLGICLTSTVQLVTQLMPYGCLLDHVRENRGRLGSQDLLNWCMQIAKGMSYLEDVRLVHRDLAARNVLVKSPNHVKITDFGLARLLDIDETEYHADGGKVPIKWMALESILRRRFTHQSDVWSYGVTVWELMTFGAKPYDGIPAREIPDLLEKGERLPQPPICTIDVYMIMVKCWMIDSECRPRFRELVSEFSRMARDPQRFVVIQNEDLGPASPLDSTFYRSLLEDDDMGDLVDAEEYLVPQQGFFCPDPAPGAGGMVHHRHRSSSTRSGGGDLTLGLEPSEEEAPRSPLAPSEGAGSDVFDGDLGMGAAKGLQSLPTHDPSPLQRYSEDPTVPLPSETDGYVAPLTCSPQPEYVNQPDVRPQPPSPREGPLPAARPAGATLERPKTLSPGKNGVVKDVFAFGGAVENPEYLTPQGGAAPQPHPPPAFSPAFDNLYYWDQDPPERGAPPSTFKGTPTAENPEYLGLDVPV
Assay [3] in a line: SK-BR-3 cell growth inhibitors, pilot screen, 24 h, human (AID 572;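 active means viability at or below 10% of carrier control in both of two separate runs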;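 further: compound exposure lasted between 18 and 24 h rather than exactly 24 h; 100% = carrier-treated control wells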). As to conditions: SK-BR-3 viability, CellTiter-Glo luminescence, at 10 µM, stronger effect = lower value. For orientation: Cellular ATP, detected with luciferase, serves as a proxy for viable cell number.
Assay [4] can be described thus: HUVEC growth inhibition – cell-based, human, primary screen (AID 575).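 Further: 100% = median of untreated cell wells with 0.1% DMSO on each plate.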 As to conditions: HUVEC proliferation, CellTiter-Glo luminescence, 72 h; at 10 µM; stronger effect = lower value.
Assay [5] in a line: growth inhibitors of H69AR lung tumor, primary screen, human, duplicate replicates (AID 580;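 active means viability at or under a set limit in both replicates, limit being median viability minus 3 SD, cut at about 48% in these data, passing the limit was not always enough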;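 further: 100% = mean luminescence of untreated wells and 0% = no signal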). As to conditions: H69AR lung tumor cells viability, ATP luminescence, 72 h; at 10 µM; stronger effect = lower value.
A short description of assay [6]: reversal of MRP1-mediated doxorubicin resistance, pilot screen, H69AR cells, doxorubicin co-treatment (AID 601;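 active means viability loss from added drug above about 55%, and viability with drug at most 40%, in both replicates, limit read from the data, passing the limit was not always enough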). Conditions: CellTiter-Glo, 72 h, at 10 µM; for differential viability (reversal): stronger effect = higher value.
Assay [7] in a line: 384-well plate pilot, post-Golgi transport modulator project, inhibition of yeast transport mutant growth (AID 636; in the data active means inhibition above about 31%). As to conditions: absorbance 615 nm, about 18 h, stronger effect = higher value.
Assay [8] in a line: growth suppression of yeast trafficking mutant, preliminary HTS, modulators of trafficking downstream of Golgi apparatus project, 1536-format plate, OD 615 nm (AID 637; in the data active means inhibition above about 30%). Conditions: yeast transport mutant growth, absorbance 615 nm, 18 h; stronger effect = higher value.
Assay [9] in a line: OD615 S. cerevisiae growth inhibition, permissive medium, pilot counter-assay, permissive growth control for S. cerevisiae lifespan shortening project (AID 705;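 active means growth inhibition above 25% in both replicates, a cutoff set 3 SD above the mean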). As to conditions: OD615, 24 h, at 10 µM, stronger effect = higher value.
The nature of assay [10]: Restrictive medium S. cerevisiae growth inhibition, OD615, pilot screen of yeast lifespan reduction project, restrictive growth control (AID 706;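 active means growth inhibition above a set limit, 3 SD over mean compound inhibition, in both replicates, cut at about 43% in these data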;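 further: modified DeaD lifespan yeast strain shifted to restrictive glucose medium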). Conditions: OD615, 48 h, at 10 µM, stronger effect = higher value.
Assay [11] can be described thus: viability gain of MRP-1-high H69AR cells under doxorubicin, pilot screen, MRP-1 activator project, CellTiter-Glo, duplicate (AID 807;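 active means viability increase at or above a cutoff of the median across tested compounds plus 3 SD, cut at about 8.5% in these data, passing the limit was not always enough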;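 further: compound pretreatment 18-22 h then 72 h combined with doxorubicin; 0% = doxorubicin alone and 100% = vehicle without doxorubicin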). As to conditions: H69AR viability with doxorubicin, CellTiter-Glo luminescence; at 10 µM; stronger effect = higher value.
The nature of assay [12]: growth suppression of beta-catenin knockout HCT116, pilot screen, human colon tumor cells (AID 823;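 active means cell viability at or below a set limit in both duplicate runs, the limit being the all-compound median minus 4 SD, cut at about 23% in these data, passing the limit was not always enough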;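 further: 0% = wells killed by 20 µM Hyamine and 100% = untreated DMSO cell wells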). As to conditions: CellTiter-Glo, 60 h, at 10 µM, stronger effect = lower value.
The nature of assay [13]: growth suppression of PTEN-deleted HCT116, pilot screen, cell-based, HCT116 clonal line, CellTiter-Glo (AID 824;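 active means viability at or below 27.92% in each of two runs, the all-compound median minus 4 SD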;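 further: 0% = 20 µM Hyamine control and 100% = vehicle cell control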). Conditions: 60 h, at 10 µM, stronger effect = lower value.
Assay [14] is described as follows: inhibitors of the yeast RAM network, pilot screen, dse1pr::URA3 reporter, 5-FOA selection (AID 869;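 active means inhibition over a set limit, the all-compound mean plus 3 SD, in both replicate runs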;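 further: 0% = DMSO wells with no growth and 100% = 10 µM 1-NA-PP1 with full growth; RAM network block rescues cells from 5-FOA so hits raise OD615 growth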). As to conditions: S. cerevisiae dse1pr::URA3 5-FOA growth, OD615, 2 d; at 10 µM; stronger effect = higher value; strain carries analog-sensitive mutant Cbk1 kinase.
Assay [15] in a line: RAM signaling pathway blockade in yeast – S. cerevisiae, Pdr1DBD-CYC8 efflux-inhibited sensitized strain, primary screen (AID 1298;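 active means RAM network inhibition above 8.4% in each of two replicates, 3 SD over the compound average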;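 further: 0% = DMSO untreated cells without growth and 100% = 10 µM 1-NA-PP1 full growth; higher means more yeast growth rescued from 5-FOA killing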). As to conditions: S. cerevisiae cbk1-as DSE1-URA3 strain, 5-FOA growth OD615, 2 d; at 50 µM; stronger effect = higher value.
The mark [16] stands for this setting: H69AR cells + 2 uM doxorubicin, measured here: viability with 2 uM doxorubicin, stronger effect = lower value.
Setting [17] is: H69AR cells, compound alone cytotoxicity.

Results filed as inconclusive are left out. Activity calls are given as the source filed them.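 How the source made its calls, unless noted: active means viability at or below 30% in both replicate assays; inconclusive means viability at or below 30% in just one of the two assays; inactive means the rest.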

As a reminder, the viability is a read-out of living cells in per cent, often relative to untreated cells. In general, inhibition refers to the relative decrease from the control value, in per cent.

`CC1=C(C(=O)Nc2ccccc2)C(c2ccccn2)n2nc(CCCO)nc2N1` (stereo not given): the viability in assay [1] is 94.5%; in assay [3], 94.5% (inactive); in assay [4], 101% (inactive); in [5], 95.6% (inactive); in assay [6] (setting [16]) it was 94.1%; in assay [6] (setting [17]), 95.6%. Besides, the viability in assay [12] is 96.3% (inactive); in assay [13] it was 92.9% (inactive). Moreover, the Her2 level in assay [2] is 105% (inactive). Further, the differential viability (reversal) in assay [6] (H69AR cells + 2 uM doxorubicin) is 1.47% (inactive). Besides, the values for the inhibition in [7], in assay [8] and in assay [14] were -5.73% (inactive), -3.33% (inactive) and 1.56% (inactive), respectively. Besides, the results for the growth inhibition in assay [9] and in [10] were -14.1% (inactive) and -8.68% (inactive), respectively. Besides, the viability increase in [11] was -0.39% (inactive). In addition, in assay [15], the RAM network inhibition was 5.48% (inactive).
Regarding `CCOC(=O)Cn1c(=O)c(-c2ccccc2N)nc2ccccc21`, the viability in assay [1] was 101%; in assay [3], 101% (inactive); in assay [4], 85.3% (inactive); in [5], 75.6% (inactive); in assay [6] (setting [16]), 81.7%; in [6] (setting [17]), 75.6%. Besides, the viability was 108% (inactive) in assay [12] and 98.8% (inactive) in assay [13]. Further, in assay [2], the Her2 level was 84.5% (inactive). Moreover, in assay [6] (H69AR cells + 2 uM doxorubicin), the differential viability (reversal) was -6.16% (inactive). Besides, the inhibition was -5.6% (inactive) in [7], -2% (inactive) in assay [8] and 2.16% (inactive) in assay [14]. Further, the growth inhibition was 2.3% (inactive) in [9] and 0.83% (inactive) in assay [10]. For the same compound, in assay [11], the viability increase was -1.72% (inactive). Besides, the RAM network inhibition in assay [15] is 3.47% (inactive).
As for `Cc1ccc(-n2c3c(cc(C(=O)NC4CCSC4=O)c2=O)C(=O)CC(C)(C)C3)cc1` (stereo not given), the viability in assay [1] was 101%; in assay [3], 101% (inactive); in [4], 85.4% (inactive); in assay [5] it was 85.3% (inactive); in assay [6] (setting [16]) it was 70.7%; in [6] (setting [17]), 85.3%. Also, the results for the viability in assay [12] and in [13] were 99.1% (inactive) and 101% (inactive), respectively. Further, the Her2 level in assay [2] was 99.5% (inactive). The differential viability (reversal) in assay [6] (H69AR cells + 2 uM doxorubicin) is 14.6% (inactive). The inhibition was -1.69% (inactive) in [7], -0.67% (inactive) in [8] and 2.32% (inactive) in assay [14]. The growth inhibition is -1.71% (inactive) in assay [9] and -9.19% (inactive) in assay [10]. In [11], the viability increase is -2.78% (inactive). Further, the RAM network inhibition in assay [15] was 4.09% (inactive).
`COC(=O)CCCCC(=O)C1C(=O)CC(C)(C)C(C(=O)OC)C1=O` (stereo not given): the viability in assay [1] is 91.5%; in [3] it was 91.5% (inactive); in assay [4], 91.2% (inactive); in [5] it was 91.7% (inactive); in assay [6] (setting [16]), 95.5%; in assay [6] (setting [17]) it was 91.7%. The viability in [12] is 94.4% (inactive); in [13] it was 93.6% (inactive). The Her2 level in assay [2] is 118% (inactive). The differential viability (reversal) in assay [6] (H69AR cells + 2 uM doxorubicin) was -3.76% (inactive). Further, the values for the inhibition in assay [7], in assay [8] and in [14] were 2.08% (inactive), -8% (inactive) and 1.31% (inactive), respectively. In addition, the growth inhibition in assay [9] was -15.7% (inactive); in assay [10] it was -6.2% (inactive). The viability increase in [11] is -1.69% (inactive). Moreover, the RAM network inhibition in assay [15] is -0.78% (inactive).
As for `O=C(C1CCN(S(=O)(=O)c2cccc3cccnc23)CC1)N1CCN(C2CCCCC2)CC1`, the viability was 102% in [1]; 102% (inactive) in [3]; 99.9% (inactive) in assay [4]; 102% (inactive) in assay [5]; 99.2% in assay [6] (setting [16]); 102% in [6] (setting [17]). In addition, the viability was 97.8% (inactive) in assay [12] and 98.7% (inactive) in assay [13]. The Her2 level in assay [2] was 102% (inactive). Further, in [6] (H69AR cells + 2 uM doxorubicin), the differential viability (reversal) is 2.56% (inactive). Also, the figures for the inhibition in assay [7], in assay [8] and in [14] were -2.8% (inactive), -0.49% (inactive) and 1.12% (inactive), respectively. The growth inhibition in assay [9] is 6.08% (inactive); in assay [10], 0.815% (inactive). Moreover, the viability increase in [11] is -2.03% (inactive). In addition, the RAM network inhibition in assay [15] is 7.73% (inactive).
